Assay results taken from PubChem BioAssay AID1159580 (chemical genetic matrix, 2015).
Among all 5,500 compounds or so, about 2,000 (36%) were called active. Not shown: some 18% with an inconclusive outcome. This is one part of the list. Unmarked numbers belong to inactive results. No stated cut-off is given here; in the data, active means normalized growth mostly below about 0.91 (no sharp cut-off); inconclusive means no clear call, values can overlap the other calls; inactive means mostly above about 0.92.

Experiment: chemical genetic growth profiling, strain panel (AID 1159580);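 further: tested at 20 µM; growth read once vehicle control cultures reached saturation at 30 °C; 1 = growth at the plate median or of vehicle wells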
Conditions: S. cerevisiae deletion strains, growth OD

## CCCCC(CC)CN1CN(CC(CC)CCCC)CC(C)(N)C1 (stereo not drawn)
Locus YAL013W, strain DEP1, stronger effect = lower value
  normalized growth: 0.14 (active)
Locus YAL021C, strain ccr4, stronger effect = lower value
  normalized growth: 0.0639 (active)
Locus YAL026C, strain drs2, stronger effect = lower value
  normalized growth: 0.0615 (active)
Locus YAL030W, strain snc1, stronger effect = lower value
  normalized growth: 0.0534 (active)
Locus YBL061C, strain skt5, stronger effect = lower value
  normalized growth: 0.0552 (active)
Locus YBR009C, strain hhf1, stronger effect = lower value
  normalized growth: 0.0618 (active)
Locus YBR021W, strain FUR4, stronger effect = lower value
  normalized growth: 0.168 (active)
Locus YBR023C, strain chs3, stronger effect = lower value
  normalized growth: 0.0607 (active)
Locus YBR171W, strain sec66, stronger effect = lower value
  normalized growth: 0.0721 (active)
Locus YBR229C, strain ROT2, stronger effect = lower value
  normalized growth: 0.816 (active)
Locus YBR231C, strain swc5, stronger effect = lower value
  normalized growth: 0.0597 (active)
Locus YBR279W, strain paf1, stronger effect = lower value
  normalized growth: 0.088 (active)
Locus YCL011C, strain gbp2, stronger effect = lower value
  normalized growth: 0.0548 (active)
Locus YCL016C, strain dcc1, stronger effect = lower value
  normalized growth: 0.0625 (active)
Locus YCL029C, strain bik1, stronger effect = lower value
  normalized growth: 0.573 (active)
Locus YCL061C, strain MRC1, stronger effect = lower value
  normalized growth: 0.062 (active)
Locus YCL069W, strain vba3, stronger effect = lower value
  normalized growth: 0.0607 (active)
Locus YCR088W, strain abp1, stronger effect = lower value
  normalized growth: 0.0577 (active)
Locus YDL005C, strain med2, stronger effect = lower value
  normalized growth: 0.0691 (active)
Locus YDL035C, strain GPR1, stronger effect = lower value
  normalized growth: 0.329 (active)
Locus YDL040C, strain nat1, stronger effect = lower value
  normalized growth: 0.055 (active)
Locus YDL074C, strain BRE1, stronger effect = lower value
  normalized growth: 0.228 (active)
Locus YDL101C, strain DUN1, stronger effect = lower value
  normalized growth: 0.417 (active)
Locus YDL134C, strain PPH21, stronger effect = lower value
  normalized growth: 0.58 (active)
Locus YDL185W, strain tfp1, stronger effect = lower value
  normalized growth: 1.02
Locus YDL192W, strain arf1, stronger effect = lower value
  normalized growth: 0.0997 (active)
Locus YDR001C, strain nth1, stronger effect = lower value
  normalized growth: 0.0567 (active)
Locus YDR069C, strain doa4, stronger effect = lower value
  normalized growth: 0.0614 (active)
Locus YDR101C, strain arx1, stronger effect = lower value
  normalized growth: 0.573 (active)
Locus YDR137W, strain rgp1, stronger effect = lower value
  normalized growth: 0.111 (active)
Locus YDR150W, strain NUM1, stronger effect = lower value
  normalized growth: 0.801 (active)
Locus YDR159W, strain sac3, stronger effect = lower value
  normalized growth: 0.0869 (active)
Locus YDR162C, strain NBP2, stronger effect = lower value
  normalized growth: 0.233 (active)
Locus YDR195W, strain ref2
  normalized growth: 0.116 (active)
Locus YDR297W, strain sur2, stronger effect = lower value
  normalized growth: 0.0539 (active)
Locus YDR318W, strain mcm21, stronger effect = lower value
  normalized growth: 0.471 (active)
Locus YDR334W, strain swr1, stronger effect = lower value
  normalized growth: 0.0598 (active)
Locus YDR335W, strain msn5, stronger effect = lower value
  normalized growth: 0.0571 (active)
Locus YDR388W, stronger effect = lower value
  normalized growth: 0.15 (active)
Locus YDR392W, strain spt3, stronger effect = lower value
  normalized growth: 0.0725 (active)
Locus YDR502C, strain sam2, stronger effect = lower value
  normalized growth: 0.401 (active)
Locus YEL003W, strain gim4, stronger effect = lower value
  normalized growth: 0.0521 (active)
Locus YEL037C, strain rad23, stronger effect = lower value
  normalized growth: 0.0554 (active)
Locus YEL061C, strain CIN8 (second series), stronger effect = lower value
  normalized growth: 0.0574 (active)
Locus YEL061C, strain CIN8, stronger effect = lower value
  normalized growth: 0.472 (active)
Locus YER015W, strain faa2, stronger effect = lower value
  normalized growth: 0.0593 (active)
Locus YER016W, strain bim1, stronger effect = lower value
  normalized growth: 0.0563 (active)
Locus YER110C, stronger effect = lower value
  normalized growth: 0.627 (active)
Locus YER111C, strain swi4, stronger effect = lower value
  normalized growth: 0.0661 (active)
Locus YER155C, strain BEM2 (second series), stronger effect = lower value
  normalized growth: 0.0846 (active)
Locus YER155C, strain BEM2, stronger effect = lower value
  normalized growth: 0.425 (active)
Locus YER167W, strain BCK2, stronger effect = lower value
  normalized growth: 0.55 (active)
Locus YFR010W, strain ubp6, stronger effect = lower value
  normalized growth: 0.0701 (active)
Locus YGL078C, strain dbp3, stronger effect = lower value
  normalized growth: 1
Locus YGL086W, strain mad1, stronger effect = lower value
  normalized growth: 0.283 (active)
Locus YGL167C, strain pmr1, stronger effect = lower value
  normalized growth: 0.0684 (active)
Locus YGL173C, strain kem1, stronger effect = lower value
  normalized growth: 0.0624 (active)
Locus YGL227W, strain vid30, stronger effect = lower value
  normalized growth: 0.0601 (active)
Locus YGL240W, strain doc1, stronger effect = lower value
  normalized growth: 0.0704 (active)
Locus YGL248W, strain PDE1, stronger effect = lower value
  normalized growth: 0.633 (active)
Locus YGL253W, strain hxk2, stronger effect = lower value
  normalized growth: 0.0538 (active)
Locus YGR078C, strain PAC10, stronger effect = lower value
  normalized growth: 0.469 (active)
Locus YGR135W, strain pre9, stronger effect = lower value
  normalized growth: 0.381 (active)
Locus YGR229C, strain SMI1, stronger effect = lower value
  normalized growth: 0.0664 (active)
Locus YGR252W, strain gcn5, stronger effect = lower value
  normalized growth: 0.224 (active)
Locus YHR013C, strain ard1, stronger effect = lower value
  normalized growth: 0.124 (active)
Locus YHR027C, strain rpn1, stronger effect = lower value
  normalized growth: 0.0601 (active)
Locus YHR030C, strain SLT2, stronger effect = lower value
  normalized growth: 0.133 (active)
Locus YHR079C, strain IRE1 (second series), stronger effect = lower value
  normalized growth: 0.573 (active)
Locus YHR094C, strain hxt1, stronger effect = lower value
  normalized growth: 0.911 (active)
Locus YHR129C, strain ARP1, stronger effect = lower value
  normalized growth: 0.716 (active)
Locus YHR142W, strain chs7, stronger effect = lower value
  normalized growth: 0.077 (active)
Locus YHR200W, strain rpn10, stronger effect = lower value
  normalized growth: 0.214 (active)
Locus YIL066C, strain RNR3, stronger effect = lower value
  normalized growth: 0.45 (active)
Locus YIL073C, strain SPO22, stronger effect = lower value
  normalized growth: 0.364 (active)
Locus YIL125W, strain kgd1, stronger effect = lower value
  normalized growth: 1.01
Locus YIR030C, strain dcg1, stronger effect = lower value
  normalized growth: 0.651 (active)
Locus YJL092W, strain hpr5, stronger effect = lower value
  normalized growth: 0.0575 (active)
Locus YJL095W, strain BCK1 (second series), stronger effect = lower value
  normalized growth: 0.0537 (active)
Locus YJL095W, strain BCK1, stronger effect = lower value
  normalized growth: 0.188 (active)
Locus YJL115W, strain asf1, stronger effect = lower value
  normalized growth: 0.068 (active)
Locus YJL129C, strain trk1, stronger effect = lower value
  normalized growth: 0.083 (active)
Locus YJL134W, strain LCB3, stronger effect = lower value
  normalized growth: 0.918 (active)
Locus YJL154C, strain vps35, stronger effect = lower value
  normalized growth: 0.0563 (active)
Locus YJL164C, strain tpk1, stronger effect = lower value
  normalized growth: 0.0598 (active)
Locus YJL166W, strain qcr8, stronger effect = lower value
  normalized growth: 0.0595 (active)
Locus YJL168C, strain set2, stronger effect = lower value
  normalized growth: 0.826 (active)
Locus YJL187C, strain SWE1 (second series), stronger effect = lower value
  normalized growth: 0.513 (active)
